# Measurements reported in PubChem BioAssay (NCATS).
# Values joined by “and” are separate entries in the source; they are usually repeats but may differ in a detail not shown here. Identical values can stand only once. Records with an inconclusive call do not appear. More than one record can exist for a structure, and the calls need not agree. Active and inactive are the calls of the source. Calls come from the whole dose curve; as a rule, active = well fitted curve in the direction sought with a large enough effect; inconclusive = small, poorly fitted or top-dose-only effect, or another doubt; inactive = no such curve, though single readings can be large; an effect the other way counts as inactive or inconclusive.
# Key:
# [1] = Viability qHTS for spleen associated tyrosine kinase inhibitor (SYKi) naive MV4-11 cells (AID 1963823); note: nearly all actives have a fitted effect of over 40% in size
# Outline: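 In this viability screen, compounds acted on SYK inhibitor naive MV4-11 cells for three days (72 hr, 37 C). Remaining viable cells were measured by CellTiter-Glo luminescence following a 10 min room-temperature development.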
# [2] = Viability qHTS for spleen associated tyrosine kinase inhibitor (SYKi) drug resistant MV4-11 cells (AID 1963824); note: nearly all actives have a fitted effect of over 35% in size
# Outline: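 CellTiter-Glo luminescence, read 10 min after reagent addition, reports viability after a 72 hr compound exposure. Cells are an MV4-11 line made resistant to SYK inhibition, seeded at 500 per well onto compound-containing plates.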
# [3] = Cellular viability qHTS for adrenocortical cancer (ACC) cell line NCI-H295R (AID 1963990); note: nearly all actives have a fitted effect of over 60% in size;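 for activity change, negative = viability loss: 0% = DMSO only wells and -100% = full killing with cytotoxic reference compound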
# Outline: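 Viability of NCI-H295R after 48 h of treatment (final up to 46 uM) measured through cellular ATP luminescence.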
# [4] = Cellular viability qHTS for adrenocortical cancer (ACC) cell line SW-13 (AID 1963989); conditions: SW-13 ACC cells viability, CellTiter-Glo, 48 h; activity (max response): stronger effect = lower value; note: nearly all actives have a fitted effect of over 65% in size;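 for activity (max response): cells grown in serum-free medium with ITS supplement; % is set by controls: 0 for no effect and ±100 for the full control effect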
# Outline: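 Here, serum-free SW-13 cultures were dosed up to 46 uM. Following 48 h, ATP-dependent luminescence (CellTiter-Glo) reported viable cells, and logistic modeling produced IC50 values.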
# Potency is the fitted concentration of half-maximal effect.
smiles,measurement,setting,value
CNCC[C@H](Oc1cccc2ccccc12)c1cccs1,Potency,[1],18.8 µM (active)
same,Potency,[2],26.6 µM (active)
same,Potency,[3],18.4 µM (active)
CN1CCCC(CC2c3ccccc3Sc3ccccc32)C1 (configuration not stated),Potency,[1],18.8 µM (active)
same,Potency,[2],16.8 µM (active)
same,Potency,[3],18.4 µM (active)
Cc1nc(NC(=O)N2CCCC2C(N)=O)sc1-c1ccnc(C(C)(C)C(F)(F)F)c1 (configuration not stated),Potency,[1],18.6 µM (active)
same,Potency,[2],9.2 µM (active)
same,Potency,[3],12.6 µM (active)
C#C[C@]1(O)CC[C@H]2[C@@H]3CCc4cc(O)ccc4[C@H]3CC[C@@]21C,Potency,[1],inactive and 14.8 µM (active)
same,Potency,[2],inactive and 7.42 µM (active)
same,Potency,[4],7.94 µM (active)
same,Potency,[3],3.55 µM (active)
COc1ccc(N2C(=O)N(c3c(C)cccc3Cl)Cc3cnc(Nc4ccc(C5CCN(C)CC5)cc4OC)nc32)nc1,Potency,[1],0.934 µM (active)
same,Potency,[2],1.48 µM (active)
same,Potency,[4],2.24 µM (active)
same,Potency,[3],17.8 µM (active)
CN[C@@H]1C[C@H]2O[C@@](C)([C@@H]1OC)n1c3ccccc3c3c4c(c5c6ccccc6n2c5c31)C(=O)N[C@H]4O,Potency,[1],0.0119 µM (active)
same,Potency,[2],0.0237 µM (active)
same,Potency,[4],0.376 µM (active)
same,Potency,[3],0.15 µM (active)
O=C(O)COC(=O)Cc1ccccc1Nc1c(Cl)cccc1Cl,Potency,[1],inactive
same,Potency,[2],inactive
same,activity (max response),[4],7.51% (inactive)
same,Potency,[3],inactive
CCCCc1ncc(/C=C(\Cc2cccs2)C(=O)O)n1Cc1ccc(C(=O)O)cc1,Potency,[1],inactive
same,Potency,[2],inactive
same,activity (max response),[4],6.21% (inactive)
same,Potency,[3],inactive
O=C(NO)c1cnc(NC2(c3ccccc3)CC2)nc1,Potency,[1],5.25 µM (active)
same,Potency,[2],4.17 µM (active)
same,Potency,[4],10 µM (active)
same,Potency,[3],3.98 µM (active)
COc1ccccc1OCC(O)CO (configuration not stated),Potency,[1],inactive
same,Potency,[2],inactive
same,activity (max response),[4],13.4% (inactive)
same,Potency,[3],inactive
CCCCCCCCCCCCCCCC[N+](C)(C)Cc1ccccc1,Potency,[1],2.37 µM (active)
same,Potency,[2],1.88 µM (active)
same,Potency,[4],8.2 µM (active)
same,Potency,[3],8.2 µM (active)
CN(C)C/C=C/C(=O)Nc1cc2c(Nc3ccc(F)c(Cl)c3)ncnc2cc1O[C@H]1CCOC1,Potency,[1],1.48 µM (active)
same,Potency,[2],1.86 µM (active)
same,Potency,[4],0.891 µM (active)
same,Potency,[3],7.08 µM (active)
Cc1ccc(Nc2nnc(Cc3ccncc3)c3ccccc23)cc1Br,Potency,[1],14.8 µM (active)
same,Potency,[2],10.5 µM (active)
same,Potency,[3],inactive
O=C(O)C(Cc1cc(I)c(O)c(I)c1)c1ccccc1 (configuration not stated),Potency,[1],inactive
same,Potency,[2],inactive
same,Potency,[3],inactive
COc1cccc(OCCCN)c1-c1cc(Nc2cnc(C#N)cn2)n[nH]1,Potency,[1],14.6 nM (active) and 5.9 nM (active)
same,Potency,[2],0.0116 µM (active)
same,activity (max response),[4],-3.44% (inactive)
same,Potency,[3],inactive
CCCCOC(=O)NS(=O)(=O)c1sc(CC(C)C)cc1-c1ccc(Cn2ccnc2)cc1,Potency,[1],14.8 µM (active)
same,Potency,[2],14.8 µM (active)
same,Potency,[4],28.2 µM (active)
same,Potency,[3],25.1 µM (active)
O=C(/C=C/c1ccc(/C=C/C(=O)Nc2ccc(C3=NCCN3)cc2)cc1)Nc1ccc(C2=NCCN2)cc1,viability (% of control),[1],73.8% [at 4.97 µM] (inactive)
same,"viability, % of control",[2],91.6% [at 4.97 µM] (inactive)
same,activity (max response),[4],-13% (inactive)
same,"activity change, negative = viability loss",[3],-22% [at 3.81 µM] (inactive)
CC(=O)NC(CS)C(=O)O (configuration not stated),Potency,[1],inactive
same,Potency,[2],inactive
same,activity (max response),[4],-2.17% (inactive)
same,Potency,[3],inactive
CC(C)[C@H]1C(=O)N[C@@H](CCCN=C(N)N)C(=O)NCC(=O)N[C@@H](CC(=O)O)C(=O)N[C@H](Cc2ccccc2)C(=O)N1C,Potency,[1],inactive
same,Potency,[2],inactive
same,Potency,[3],inactive
O=C(O)CCC(=O)Nc1ccc(S(=O)(=O)Nc2nccs2)cc1,Potency,[1],inactive
same,Potency,[2],inactive
same,activity (max response),[4],-7.1% (inactive)
same,Potency,[3],inactive
O=C(Nc1ncc(SCCN2CCCC2)s1)[C@]1(c2ccc(S(=O)(=O)C3CC3)cc2)C[C@H]1C1CCCCC1,Potency,[1],7.42 µM (active)
same,Potency,[2],8.33 µM (active)
same,Potency,[3],7.08 µM (active)
CCCC(CCC)C(=O)Nc1ccn([C@@H]2O[C@H](CO)[C@@H](O)C2(F)F)c(=O)n1,Potency,[1],0.411 µM (active)
same,Potency,[2],0.58 µM (active)
same,Potency,[3],inactive
N=C1CCCN1Cc1[nH]c(=O)[nH]c(=O)c1Cl,Potency,[1],inactive
same,Potency,[2],inactive
same,Potency,[3],inactive
CC(C)Oc1ccc(-c2nc(-c3cccc4c3CC[C@@H]4NCCO)no2)cc1C#N,Potency,[1],11.8 µM (active)
same,Potency,[2],11.8 µM (active)
same,Potency,[3],28.2 µM (active)
Cc1ccc(C(=O)Nc2ccc(CN3CCN(C)CC3)c(C(F)(F)F)c2)cc1C#Cc1cnc2[nH]ncc2c1,Potency,[1],inactive
same,Potency,[2],inactive
same,Potency,[3],5.01 µM (active)
O=C(O)Cn1c(C(=O)Nc2nc(-c3ccccc3Cl)cs2)cc2ccccc21,Potency,[1],inactive
same,Potency,[2],inactive
same,Potency,[3],inactive
Cc1cccc(/C=N/Nc2cc(N3CCOCC3)nc(OCCc3ccccn3)n2)c1,Potency,[1],1.32 µM (active)
same,Potency,[2],0.296 µM (active)
same,Potency,[3],28.2 µM (active)
C=C1C(=O)O[C@@H]2[C@H]3C(C)=CC[C@@]34O[C@@]4(C)CC[C@@H]12,Potency,[1],3.32 µM (active)
same,Potency,[2],1.48 µM (active)
same,Potency,[3],17.8 µM (active)
Cc1c(C)n(Cc2ccccc2)c2ccc(C(=O)OCCN(C)C)cc12,Potency,[1],11.9 µM (active)
same,Potency,[2],11.9 µM (active)
same,Potency,[3],23.1 µM (active)
C[C@@H](O)[C@@H]1NC(=O)[C@H](CCCCN)NC(=O)[C@@H](Cc2c[nH]c3ccccc23)NC(=O)[C@H](Cc2ccccc2)NC(=O)[C@@H](NC(=O)[C@H](N)Cc2ccccc2)CSSC[C@@H](C(=O)N[C@H](CO)[C@@H](C)O)NC1=O,Potency,[1],inactive
same,Potency,[2],inactive
same,Potency,[3],inactive
O=S(=O)(c1cccc2c(I)cccc12)N1CCCNCC1,Potency,[1],7.42 µM (active)
same,Potency,[2],16.4 µM (active)
same,Potency,[3],25.1 µM (active)
COC1CCN(C(=O)c2cc(Cc3n[nH]c(=O)c4ccccc34)ccc2F)CC1,Potency,[1],18.6 µM (active)
same,Potency,[2],14.8 µM (active)
same,Potency,[3],inactive
CN(C)c1cc(NC(=O)CNC(C)(C)C)c(O)c2c1C[C@H]1C[C@H]3[C@H](N(C)C)C(=O)C(C(N)=O)=C(O)[C@]3(O)C(=O)C1=C2O,Potency,[1],inactive
same,Potency,[2],inactive
same,Potency,[3],inactive
CCCCCCCCCCCC[N+](C)(C)Cc1ccccc1,Potency,[1],6.68 µM (active)
same,Potency,[2],9.44 µM (active)
same,Potency,[3],29.1 µM (active)
Cc1onc(-c2c(Cl)cccc2Cl)c1C(=O)N[C@@H]1C(=O)N2[C@@H]1SC(C)(C)[C@@H]2C(=O)O,Potency,[1],inactive
same,Potency,[2],inactive
same,Potency,[3],inactive
NS(=O)(=O)c1cc2c(cc1Cl)NC(CC1CCCC1)NS2(=O)=O (configuration not stated),Potency,[1],inactive
same,Potency,[2],inactive
same,Potency,[3],inactive
